Measurements from PubChem BioAssay AID1159580 (chemical genetic matrix, 2015).
“And” between values parts separate entries of the source, which are not always exact repeats. Equal values may be shown once. In all, about 5,500 compounds went through this assay and about 2,000 (36%) were called active. Roughly 18% stayed inconclusive and do not appear here. Rule as the data show it: active = normalized growth mostly below about 0.91 (no sharp cut-off); inconclusive = no clear call, values can overlap the other calls; inactive = mostly above about 0.92. The list shows a part of the results.

Test: chemical genetic growth profiling, strain panel (AID 1159580);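 also: tested at 20 µM; growth read once vehicle control cultures reached saturation at 30 °C; 1 = growth at the plate median or of vehicle wells; lower values mean less growth of the strain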
Details: S. cerevisiae deletion strains, growth OD

Measured: normalized growth

CNC(=O)CSP(=S)(OC)OC
inactive: locus YAL013W, strain DEP1, stronger effect = lower value 1.02 | locus YAL021C, strain ccr4, stronger effect = lower value 1.01 | locus YAL026C, strain drs2, stronger effect = lower value 1.01 | locus YAL030W, strain snc1, stronger effect = lower value 1.01 | locus YBL061C, strain skt5, stronger effect = lower value 1.03 | locus YBR009C, strain hhf1, stronger effect = lower value 0.999 | locus YBR021W, strain FUR4, stronger effect = lower value 0.994 | locus YBR023C, strain chs3, stronger effect = lower value 1.03 | locus YBR171W, strain sec66, stronger effect = lower value 1.03 | locus YBR229C, strain ROT2, stronger effect = lower value 1.01 | locus YBR231C, strain swc5, stronger effect = lower value 1.01 | locus YBR279W, strain paf1, stronger effect = lower value 1.01 | locus YCL011C, strain gbp2, stronger effect = lower value 1.02 | locus YCL016C, strain dcc1, stronger effect = lower value 1.02 | locus YCL029C, strain bik1, stronger effect = lower value 1.01 | locus YCL061C, strain MRC1, stronger effect = lower value 1.01 | locus YCL069W, strain vba3, stronger effect = lower value 1.02 | locus YCR088W, strain abp1, stronger effect = lower value 1.01 | locus YDL005C, strain med2, stronger effect = lower value 1.03 | locus YDL035C, strain GPR1, stronger effect = lower value 1.02 | locus YDL040C, strain nat1, stronger effect = lower value 1.02 | locus YDL074C, strain BRE1, stronger effect = lower value 0.971 | locus YDL101C, strain DUN1, stronger effect = lower value 1 | locus YDL134C, strain PPH21, stronger effect = lower value 1 | locus YDL185W, strain tfp1, stronger effect = lower value 1.03 | locus YDL192W, strain arf1, stronger effect = lower value 1.02 | locus YDR001C, strain nth1, stronger effect = lower value 1.01 | locus YDR069C, strain doa4, stronger effect = lower value 1.02 | locus YDR101C, strain arx1, stronger effect = lower value 1.02 | locus YDR137W, strain rgp1, stronger effect = lower value 1.03 | locus YDR150W, strain NUM1, stronger effect = lower value 1.01 | locus YDR159W, strain sac3, stronger effect = lower value 1.02 | locus YDR162C, strain NBP2, stronger effect = lower value 1.01 | locus YDR195W, strain ref2 0.99 | locus YDR297W, strain sur2, stronger effect = lower value 1.01 | locus YDR318W, strain mcm21, stronger effect = lower value 1.02 | locus YDR334W, strain swr1, stronger effect = lower value 1.02 | locus YDR335W, strain msn5, stronger effect = lower value 1.01 | locus YDR388W, stronger effect = lower value 1.02 | locus YDR392W, strain spt3, stronger effect = lower value 1.01 | locus YDR502C, strain sam2, stronger effect = lower value 1.02 | locus YEL003W, strain gim4, stronger effect = lower value 1.01 | locus YEL037C, strain rad23, stronger effect = lower value 1.02 | locus YEL061C, strain CIN8 (second series), stronger effect = lower value 1.01 | locus YEL061C, strain CIN8, stronger effect = lower value 1.01 | locus YER015W, strain faa2, stronger effect = lower value 1.02 | locus YER016W, strain bim1, stronger effect = lower value 1.02 | locus YER110C, stronger effect = lower value 1.02 | locus YER111C, strain swi4, stronger effect = lower value 1.01 | locus YER155C, strain BEM2 (second series), stronger effect = lower value 1.02 | locus YER155C, strain BEM2, stronger effect = lower value 1.01 | locus YER167W, strain BCK2, stronger effect = lower value 1.01 | locus YFR010W, strain ubp6, stronger effect = lower value 1.01 | locus YGL078C, strain dbp3, stronger effect = lower value 1.02 | locus YGL086W, strain mad1, stronger effect = lower value 1.01 | locus YGL167C, strain pmr1, stronger effect = lower value 1.02 | locus YGL173C, strain kem1, stronger effect = lower value 1.02 | locus YGL227W, strain vid30, stronger effect = lower value 1.01 | locus YGL240W, strain doc1, stronger effect = lower value 1 | locus YGL248W, strain PDE1, stronger effect = lower value 1 | locus YGL253W, strain hxk2, stronger effect = lower value 1.03 | locus YGR078C, strain PAC10, stronger effect = lower value 1.02 | locus YGR135W, strain pre9, stronger effect = lower value 1.01 | locus YGR229C, strain SMI1, stronger effect = lower value 1.03 | locus YGR252W, strain gcn5, stronger effect = lower value 0.995 | locus YHR013C, strain ard1, stronger effect = lower value 1.01 | locus YHR027C, strain rpn1, stronger effect = lower value 1.02 | locus YHR030C, strain SLT2, stronger effect = lower value 1.03 and 1.08 | locus YHR079C, strain IRE1 (second series), stronger effect = lower value 1.02 | locus YHR079C, strain IRE1, stronger effect = lower value 1.04 | locus YHR094C, strain hxt1, stronger effect = lower value 1.02 | locus YHR129C, strain ARP1, stronger effect = lower value 1.01 | locus YHR142W, strain chs7, stronger effect = lower value 1.03 | locus YHR200W, strain rpn10, stronger effect = lower value 1.02 | locus YIL066C, strain RNR3, stronger effect = lower value 1.04 | locus YIL073C, strain SPO22, stronger effect = lower value 1.09 | locus YIL125W, strain kgd1, stronger effect = lower value 1.01 | locus YIR030C, strain dcg1, stronger effect = lower value 1.03 | locus YJL092W, strain hpr5, stronger effect = lower value 1.01 | locus YJL095W, strain BCK1 (second series), stronger effect = lower value 1.03 | locus YJL095W, strain BCK1, stronger effect = lower value 1 and 1.08 | locus YJL115W, strain asf1, stronger effect = lower value 1.01 | locus YJL129C, strain trk1, stronger effect = lower value 1.03 | locus YJL134W, strain LCB3, stronger effect = lower value 1 | locus YJL154C, strain vps35, stronger effect = lower value 1.01 | locus YJL164C, strain tpk1, stronger effect = lower value 1.02 | locus YJL166W, strain qcr8, stronger effect = lower value 1 | locus YJL168C, strain set2, stronger effect = lower value 1.02 | locus YJL187C, strain SWE1 (second series), stronger effect = lower value 1.02 | locus YJR043C, strain POL32, stronger effect = lower value 0.998 | locus YJR066W, strain TOR1, stronger effect = lower value 0.992
